Where “and” joins values, the source holds several entries; their conditions need not be identical. Equal values may be shown once. The campaign covered roughly 5,500 compounds. About 2,000 (36%) were called active. Not shown: some 18% with an inconclusive outcome. No stated cut-off is given here; in the data, active means normalized growth mostly below about 0.91 (no sharp cut-off); inconclusive means no clear call, values can overlap the other calls; inactive means mostly above about 0.92. This is one part of the list.
Assay: chemical genetic growth profiling, strain panel (AID 1159580);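 further: tested at 20 µM; growth read once vehicle control cultures reached saturation at 30 °C; 1 = growth at the plate median or of vehicle wells; lower values mean less growth of the strain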
Settings: S. cerevisiae deletion strains, growth OD

Measured: normalized growth

CN(C)CCN(Cc1ccccc1)c1ccccn1
inactive: locus YAL013W, strain DEP1, hits give low values 0.988 | locus YAL021C, strain ccr4, hits give low values 1.01 | locus YAL026C, strain drs2, hits give low values 1.01 | locus YAL030W, strain snc1, hits give low values 1.02 | locus YBL061C, strain skt5, hits give low values 1.01 | locus YBR009C, strain hhf1, hits give low values 0.963 | locus YBR021W, strain FUR4, hits give low values 0.99 | locus YBR023C, strain chs3, hits give low values 1.01 | locus YBR171W, strain sec66, hits give low values 1.02 | locus YBR229C, strain ROT2, hits give low values 1.01 | locus YBR231C, strain swc5, hits give low values 1.02 | locus YBR279W, strain paf1, hits give low values 1.01 | locus YCL011C, strain gbp2, hits give low values 1 | locus YCL016C, strain dcc1, hits give low values 0.997 | locus YCL029C, strain bik1, hits give low values 0.972 | locus YCL061C, strain MRC1, hits give low values 1.03 | locus YCL069W, strain vba3, hits give low values 1.01 | locus YCR088W, strain abp1, hits give low values 0.997 | locus YDL005C, strain med2, hits give low values 1.01 | locus YDL035C, strain GPR1, hits give low values 1.01 | locus YDL040C, strain nat1, hits give low values 1.02 | locus YDL074C, strain BRE1, hits give low values 1.02 | locus YDL101C, strain DUN1, hits give low values 0.987 | locus YDL134C, strain PPH21, hits give low values 1 | locus YDL185W, strain tfp1, hits give low values 0.946 | locus YDL192W, strain arf1, hits give low values 0.98 | locus YDR001C, strain nth1, hits give low values 1.01 | locus YDR069C, strain doa4, hits give low values 1.03 | locus YDR101C, strain arx1, hits give low values 0.988 | locus YDR137W, strain rgp1, hits give low values 1.01 | locus YDR150W, strain NUM1, hits give low values 0.981 | locus YDR159W, strain sac3, hits give low values 0.981 | locus YDR162C, strain NBP2, hits give low values 0.989 | locus YDR195W, strain ref2 1.02 | locus YDR297W, strain sur2, hits give low values 1.02 | locus YDR318W, strain mcm21, hits give low values 1.01 | locus YDR334W, strain swr1, hits give low values 1.01 | locus YDR335W, strain msn5, hits give low values 1.02 | locus YDR388W, hits give low values 1 | locus YDR392W, strain spt3, hits give low values 0.999 | locus YDR502C, strain sam2, hits give low values 1.02 | locus YEL003W, strain gim4, hits give low values 1.02 | locus YEL037C, strain rad23, hits give low values 1.02 | locus YEL061C, strain CIN8 (second series), hits give low values 1.02 | locus YEL061C, strain CIN8, hits give low values 0.992 | locus YER015W, strain faa2, hits give low values 1.01 | locus YER016W, strain bim1, hits give low values 0.964 | locus YER110C, hits give low values 0.973 | locus YER111C, strain swi4, hits give low values 1.02 | locus YER155C, strain BEM2 (second series), hits give low values 1.05 | locus YER155C, strain BEM2, hits give low values 1 | locus YER167W, strain BCK2, hits give low values 0.996 | locus YFR010W, strain ubp6, hits give low values 1.03 | locus YGL078C, strain dbp3, hits give low values 0.991 | locus YGL086W, strain mad1, hits give low values 0.992 | locus YGL167C, strain pmr1, hits give low values 1.01 | locus YGL173C, strain kem1, hits give low values 1.03 | locus YGL227W, strain vid30, hits give low values 1.01 | locus YGL240W, strain doc1, hits give low values 1.04 | locus YGL248W, strain PDE1, hits give low values 1.01 | locus YGL253W, strain hxk2, hits give low values 1 | locus YGR078C, strain PAC10, hits give low values 0.988 | locus YGR135W, strain pre9, hits give low values 1.01 | locus YGR229C, strain SMI1, hits give low values 1 | locus YGR252W, strain gcn5, hits give low values 1.14 | locus YHR013C, strain ard1, hits give low values 0.984 | locus YHR027C, strain rpn1, hits give low values 1 | locus YHR030C, strain SLT2, hits give low values 0.968 and 0.97 | locus YHR079C, strain IRE1 (second series), hits give low values 0.999 | locus YHR079C, strain IRE1, hits give low values 0.953 | locus YHR094C, strain hxt1, hits give low values 0.967 | locus YHR129C, strain ARP1, hits give low values 0.994 | locus YHR142W, strain chs7, hits give low values 1.01 | locus YHR200W, strain rpn10, hits give low values 1 | locus YIL066C, strain RNR3, hits give low values 1 | locus YIL073C, strain SPO22, hits give low values 0.928 | locus YIL125W, strain kgd1, hits give low values 0.976 | locus YIR030C, strain dcg1, hits give low values 0.994 | locus YJL092W, strain hpr5, hits give low values 1.03 | locus YJL095W, strain BCK1 (second series), hits give low values 1.01 | locus YJL095W, strain BCK1, hits give low values 0.96 and 0.975 | locus YJL115W, strain asf1, hits give low values 1.02 | locus YJL129C, strain trk1, hits give low values 1.02 | locus YJL134W, strain LCB3, hits give low values 0.998 | locus YJL154C, strain vps35, hits give low values 1.01 | locus YJL164C, strain tpk1, hits give low values 1 | locus YJL166W, strain qcr8, hits give low values 1.04 | locus YJL168C, strain set2, hits give low values 0.982 | locus YJL187C, strain SWE1 (second series), hits give low values 0.985 | locus YJR043C, strain POL32, hits give low values 1.01 | locus YJR066W, strain TOR1, hits give low values 0.947

From PubChem BioAssay AID1159580 (chemical genetic matrix, 2015)
